High-throughput results as filed in PubChem.
Hits are enriched below; roughly 8.1% of the tested compounds scored in any of these assays.
NOMO-1 viab: STK33 inhibitor candidate reducing NOMO-1 cell viability | AID 2330 | actives 7.5% (n = 37,000) | inhibition, % (concentration not given with the values) | NOMO-1 AML viability, CellTiter-Glo luminescence, 72 h; in the data active = inhibition above about 80%
MITF inhib: inhibitors of MITF | TRPM1 promoter luciferase, luminescence, 24 h | inhibition, % (no concentration beside the values) | actives 0.28% (n = 37,000); in the data active = inhibition above about 85%;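 also: human melanocyte line stably carrying TRPM1 promoter luciferase reporter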
Shh pathway inh: Sonic Hedgehog pathway inhibition. Shh-LIGHT2 Gli-luciferase reporter, 30 h. actives 2.1% (n = 22,000). inhibition, % (concentration not given with the values). AID 2313;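 active = mean inhibition across valid replicates above about 65%, limit read from the data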;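 also: pathway switched on by Shh-conditioned medium diluted 1 in 25 in low serum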
PD-1 reversal: reversal of PD-1 mediated T-cell inhibition; primary human CD4 T cells, PD-L1 beads, CellTiter-Glo 96 h; 29,000 tested, under 10 active; AID 2316; activation, % (concentration not given with the values); call rule not given here;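 also: 0% = median vehicle wells and 100% = positive control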
The depositor's hits bear a star.

For Cc1sc(NC(=O)Cn2nc(C(F)(F)F)cc2C)c(C(N)=O)c1C the results were NOMO-1 viab 118*, MITF inhib -3, Shh pathway inh 2 and PD-1 reversal -1.
Screening C[C@@H]1CCCCO[C@@H](CN(C)Cc2ccc(Cl)c(Cl)c2)[C@@H](C)CN([C@H](C)CO)C(=O)c2cc(NS(=O)(=O)c3cccs3)ccc2O1 returned NOMO-1 viab 118*, MITF inhib 53 and Shh pathway inh 3.
For Cc1cc(C)c(C#N)c(SCCS(=O)(=O)c2nc3ccccc3s2)n1 the results were NOMO-1 viab 128*, MITF inhib 38 and PD-1 reversal -13.
Screening CC(=O)c1cccc(NC(=O)Nc2cccc(S(=O)(=O)N3CCOCC3)c2)c1 returned NOMO-1 viab -1, MITF inhib -21 and PD-1 reversal 0.
`Cc1cc(C)c(OC(=O)/C=C/c2cccs2)c(C)c1` gave NOMO-1 viab 13, MITF inhib 1, Shh pathway inh -1 and PD-1 reversal -1.
`O=C(Nc1ccccc1[N+](=O)[O-])C1(c2ccccc2)CCN(S(=O)(=O)c2ccccc2)CC1` gave NOMO-1 viab -8 and MITF inhib -7.
`O=S(=O)(CCSc1nccc(-c2ccc(Cl)cc2)n1)c1ccc(Cl)cc1` gave NOMO-1 viab 18, MITF inhib -1, Shh pathway inh 21 and PD-1 reversal 0.
COc1cc(NC(=O)C(C)Oc2ccc(Cl)cc2Cl)ccc1NC(=O)c1cc2ccccc2o1 (stereo not given) was read as NOMO-1 viab 32, MITF inhib -37 and PD-1 reversal -4.
Screening Cc1cc(C)c(OCC(O)CN2CCN(CCO)CC2)c(C)c1 (stereo not given) returned NOMO-1 viab -21, MITF inhib -1 and PD-1 reversal 1.
`C[C@H]1CN([C@@H](C)CO)C(=O)Cc2cc(NC(=O)Nc3ccc(F)cc3)ccc2O[C@@H]1CN(C)Cc1ccc(Oc2ccccc2)cc1` gave NOMO-1 viab 107*, MITF inhib 9, Shh pathway inh 18 and PD-1 reversal 1.
`CS(=O)(=O)N(CC(=O)Nc1ccc(Cl)c(C(F)(F)F)c1)c1cccc([N+](=O)[O-])c1` gave NOMO-1 viab 14, MITF inhib -4 and PD-1 reversal 1.
For C[C@@H]1CN([C@@H](C)CO)C(=O)c2cc(NC(=O)Nc3ccc4c(c3)OCO4)ccc2O[C@@H]1CN(C)C(=O)Nc1ccc(C(F)(F)F)cc1 the results were NOMO-1 viab 93*, MITF inhib 33, Shh pathway inh -16 and PD-1 reversal -3.
For Cc1ccc2nc(S/C=C/C(=O)c3ccccc3)[nH]c2c1 the results were NOMO-1 viab 123*, MITF inhib 69, Shh pathway inh 48 and PD-1 reversal -33.
Cc1noc(C)c1S(=O)(=O)Nc1cccc2c1O[C@H](CN(C)Cc1ccc(C(=O)Nc3ccccc3N)cc1)[C@H](C)CN([C@@H](C)CO)C2=O was read as NOMO-1 viab 137*, MITF inhib 9 and PD-1 reversal -2.
CCCC[C@@H](C)/C=C(C)/C=C(\C)C(=O)NC1=C[C@@](O)(/C=C/C=C/C=C/C(=O)NC2C(=O)CCC2=O)[C@@H]2O[C@@H]2C1=O was read as NOMO-1 viab 142*, MITF inhib -12, Shh pathway inh 51 and PD-1 reversal -57.
For C[C@@H]1CN([C@@H](C)CO)C(=O)c2cc(NC(=O)Nc3ccc(F)cc3)ccc2O[C@@H]1CN(C)Cc1ccc(C(=O)Nc2ccccc2N)cc1 the results were NOMO-1 viab inconclusive, MITF inhib -14 and PD-1 reversal -1.
Screening C=C1C(=O)O[C@@H]2C[C@H](C)[C@@H]3CC(=O)C(C)=C3C[C@H]12 returned NOMO-1 viab 121*, MITF inhib 38, Shh pathway inh 5 and PD-1 reversal -15.
Cc1cc(Cl)ccc1NC(=O)CSc1nnc(-c2ccc(Br)cc2)n1C was read as NOMO-1 viab 33, MITF inhib -4 and PD-1 reversal 2.
Screening Cc1ccc2oc(-c3ccc(NC(=O)Cn4c(=O)oc5ccccc54)cc3)nc2c1 returned NOMO-1 viab 11, MITF inhib -42 and PD-1 reversal 1.
